Consider 25 compounds from PubChem BioAssay (NCATS).

“And” between values parts separate entries of the source, which are not always exact repeats. Equal values may be shown once. Inconclusive results are not listed. Values without a mark were called inactive. The source made the active and inactive calls. Calls follow the shape of the dose curve; as a rule, active = well fitted curve in the direction sought with a large enough effect; inconclusive = small, poorly fitted or top-dose-only effect, or another doubt; inactive = no such curve, though single readings can be large; an effect the other way counts as inactive or inconclusive.

Test [1] can be described thus: Quantitative highthroughput screen to assess conditional lethalithy of NOMO1 cells grown in Human Plasma-Like Medium with dialyzed fetal bovine serum (HPLM+ds) (AID 1963878). Also: nearly all actives have a fitted effect of over 35% in size. Also: potency is read from the fitted curve at half-maximal effect.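 As to viability: 100% = DMSO wells and 0% = empty wells on each plate.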 In a few lines: (§1)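 Each medium arm—HPLM with 10% dialyzed FBS, or RPMI1640 with 5 mM glucose and 10% untreated or dialyzed FBS—was screened against an 11-point, 3-fold compound titration for 48 h at 37 °C, with CellTiter-Glo luminescence as endpoint.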

The nature of test [2]: Quantitative highthroughput screen to assess conditional lethalithy of P12 Ichikawa cells grown in Human Plasma-Like Medium with dialyzed fetal bovine serum (HPLM+ds) (AID 1963879). Also: nearly all actives have a fitted effect of over 35% in size. Also: potency is read from the fitted curve at half-maximal effect. As to viability: series mostly up to about 46 µM. Particulars: Potency: viability. The gist of the method: as §1
Test [3] can be described thus: Quantitative highthroughput screen to assess conditional lethalithy of P12 Ichikawa cells grown in RPMI1640 with untreated serum (RPMI+s) (AID 1963881). Also: nearly all actives have a fitted effect of over 35% in size. Also: potency is read from the fitted curve at half-maximal effect.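 As to viability: series mostly up to about 46 µM; 100% = DMSO wells and 0% = empty wells without cells.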 Particulars: Potency: viability. In a few lines:
as §1

Test [4] can be described thus: Quantitative highthroughput screen to assess conditional lethalithy of SEM cells grown in Human Plasma-Like Medium with dialyzed fetal bovine serum (HPLM+ds) (AID 1963882). Also: nearly all actives have a fitted effect of over 35% in size. Also: potency is read from the fitted curve at half-maximal effect. As to viability: series mostly up to about 46 µM. The gist of the method:
as §1

The nature of test [5]: Quantitative highthroughput screen to assess conditional lethalithy of SEM cells grown in RPMI1640 with unreated serum (RPMI+s) (AID 1963883). Also: nearly all actives have a fitted effect of over 35% in size. Also: potency is read from the fitted curve at half-maximal effect.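 As to viability: 100% = DMSO wells and 0% = empty wells without cells.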 In a few lines: as §1
A short description of test [6]: Quantitative highthroughput screen to assess conditional lethalithy of SEM cells grown in RPMI1640 with dialyzed fetal bovine serum (RPMI+ds) (AID 1963884). Also: nearly all actives have a fitted effect of over 35% in size. Also: potency is read from the fitted curve at half-maximal effect.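 As to viability: series mostly up to about 46 µM; 100% = DMSO control wells and 0% = empty wells without cells.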 The gist of the method:
as §1

The nature of test [7]: Quantitative highthroughput screen to assess conditional lethalithy of NOMO1 cells grown in RPMI1640 with dialyzed fetal bovine serum (RPMI+ds) (AID 1963877). Also: nearly all actives have a fitted effect of over 30% in size. Also: potency is read from the fitted curve at half-maximal effect.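 As to viability: series mostly up to about 46 µM; 100% = DMSO control wells and 0% = empty wells.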 In a few lines:
as §1

Test [8] is described as follows: Quantitative highthroughput screen to assess conditional lethalithy of P12 Ichikawa cells grown in RPMI1640 with dialyzed fetal bovine serum (RPMI+ds) (AID 1963880). Also: nearly all actives have a fitted effect of over 35% in size. Also: potency is read from the fitted curve at half-maximal effect.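 As to viability: 100% = DMSO wells and 0% = empty wells on each plate.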 The following applies: Potency: P12-Ichikawa viability. The gist of the method:
as §1

Test [9] is described as follows: Cellular viability qHTS for adrenocortical cancer (ACC) cell line SW-13 (AID 1963989).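 Also: cells grown in serum-free medium with ITS supplement; % is scaled to controls: 0 for no effect and ±100 for the full control effect; nearly all actives have a fitted effect of over 65% in size.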 Particulars: SW-13 ACC cells viability, CellTiter-Glo, 48 h; activity (max response): hits give low values. The gist of the method:
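Here, serum-free SW-13 cultures were dosed up to 46 uM. Following 48 h, ATP-dependent luminescence (CellTiter-Glo) reported viable cells, and logistic modeling produced IC50 values.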

Test [10] is described as follows: Cellular viability qHTS for adrenocortical cancer (ACC) cell line NCI-H295R (AID 1963990). Also: nearly all actives have a fitted effect of over 60% in size. Also: potency is read from the fitted curve at half-maximal effect. The gist of the method: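 Viability of NCI-H295R after 48 h of treatment (final up to 46 uM) measured through cellular ATP luminescence.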
(In general: In qHTS, concentration-response curves come from the screen itself.)

Consider `CC(=O)NCC(=O)N1[C@H]2CC[C@H]1c1cc(Nc3ncc(C(F)(F)F)c(NC4CCC4)n3)ccc12`, for which the Potency in test [1] was 0.296 µM (active); in test [2] it was 0.132 µM (active); in test [3], 0.132 µM (active); in test [4] it was 0.118 µM (active); in [5], 0.105 µM (active); in test [6] it was 0.105 µM (active).
In the case of `Oc1cc(O)cc(C=Cc2ccc(O)c(O)c2)c1`, the Potency entry in [7] is “inactive”. The Potency in [5] is 18.7 µM (active).
Turning to `CC(C)c1ccc2oc3nc(N)c(C(=O)O)cc3c(=O)c2c1`, the Potency result in test [7], in test [2], in test [8], in test [3], in test [4] and in test [6] was “inactive” in each case. Also, in test [9], the activity (max response) is -3.22% and -4.54%.
For the compound `CC(C)N(CCCNC(=O)Nc1ccc(C(C)(C)C)cc1)C[C@H]1O[C@@H](n2cc(Br)c3c(N)ncnc32)[C@H](O)[C@H]1O`, the Potency in test [1] is 20.9 µM (active).
On to `COc1cc(Cl)cn2c(-c3cccc(NC4CNC4)n3)cnc12`, for which the Potency entry in test [1], in test [2], in test [3], in test [5] and in [6] was “inactive” throughout.
Regarding `Cc1cncc2cccc(S(=O)(=O)N3CCCN(C(=O)CN)C[C@@H]3C)c12`, the Potency in test [7] is 4.18 µM (active); in test [2], 5.26 µM (active); in test [8], 6.62 µM (active); in test [3] it was 6.62 µM (active); in [5], 5.26 µM (active); in [6] it was 4.18 µM (active). Besides, the activity (max response) in [9] was -18.3%. Moreover, the Potency entry in [10] is “inactive”.
On to `NNCCc1ccccc1`, for which the Potency entry in [7], in [2], in test [8], in test [3] and in test [10] was “inactive” in each case. In test [9], the activity (max response) was -8.17%.
On to `CNC(=O)c1ccc(N2C(=S)N(c3cnc(C#N)c(C(F)(F)F)c3)C(=O)C23CCC3)cc1F`, for which, in test [7], the Potency was 2.35 µM (active). Moreover, the Potency entry in [2], in test [3], in test [4], in test [5] and in test [6] was “inactive” throughout. For the same compound, the activity (max response) in [9] is 4.43%.
Regarding `N[C@H]1CN(c2c(F)cc3c(=O)c(C(=O)O)cn(C4C[C@@H]4F)c3c2Cl)CC12CC2` (some centres undefined), the Potency result in test [7], in test [2], in test [3], in test [5] and in [10] was “inactive” throughout. Further, the activity (max response) in test [9] is 4.52%.
As to `CC(C)c1c(C(=O)Nc2ccccc2)c(-c2ccccc2)c(-c2ccc(F)cc2)n1CC[C@H](O)C[C@@H](O)CC(=O)O`, the Potency was 16.6 µM (active) in test [7] and 18.7 µM (active) in [1]. Moreover, in test [4], the Potency entry was “inactive”.
Consider `CN(C)CCOc1cc(-c2cn[nH]c2)ccc1NC(=O)C1COc2ccccc2O1` (centres undefined), for which the values for the Potency in test [7] and in [10] were 6.62 µM (active) and 17.8 µM (active), respectively. The Potency result in [2] and in [8] was “inactive” in each case.
Regarding `CCOC(=O)[C@H](CCc1ccccc1)N[C@@H](C)C(=O)N1[C@@H](C(=O)O)C[C@H]2CCC[C@@H]21`, the values for the Potency in test [7] and in test [5] were 23.5 µM (active) and 20.9 µM (active), respectively.
Take `N#Cc1ccc(COC[C@H]2O[C@@H](n3c(NCc4ccc(Cl)c(Cl)c4)nc4c(N)ncnc43)[C@@H](O)[C@@H]2O)cc1`: the Potency in test [1] was 7.43 µM (active). Moreover, the Potency entry in test [2] and in [4] was “inactive” throughout.
`C[C@@H]1C[C@H]2[C@@H]3CCC4=CC(=O)C=C[C@]4(C)[C@@]3(F)[C@@H](O)C[C@]2(C)[C@@]1(O)C(=O)CO`: the Potency result in test [7] and in test [10] was “inactive” throughout. In addition, the activity (max response) in test [9] is 6.21% and 9.17%.
Consider `CC(C)[C@H](C(=O)Nc1ccc(C(=O)NO)cc1)c1ccccc1`, for which the Potency in [1] is 2.64 µM (active); in [2] it was 2.35 µM (active); in [8], 2.35 µM (active); in test [3] it was 2.09 µM (active); in test [4], 1.48 µM (active); in test [5], 1.66 µM (active). Also, the Potency in test [6] was 1.48 µM (active); in test [10] it was 1.26 µM (active).
For the compound `Cc1cccc(C#Cc2ccccc2)n1`, the Potency result in test [7], in [2], in [8], in test [3], in test [4] and in [5] was “inactive” each time. The Potency in [6] is 13.2 µM (active).
As for `COc1cc2c(Nc3ccc(Cl)c(Cl)c3F)ncnc2cc1OCC1C[C@@H]2CN(C)C[C@H]2C1`, the Potency in test [1] was 4.18 µM (active); in [2] it was 11.8 µM (active); in test [3] it was 13.2 µM (active); in test [4] it was 10.5 µM (active); in test [5], 2.64 µM (active); in test [6], 11.8 µM (active).
For `CCOC(=O)N[C@@H]1CC[C@@H]2[C@@H](C1)C[C@H]1C(=O)O[C@H](C)[C@H]1[C@@H]2C=Cc1ccc(-c2cccc(F)c2)cn1`, the Potency entry in test [2] is “inactive”.
As for `CC(C)OC(=O)[C@H](C)N[P@](=O)(OC[C@H]1O[C@@H](n2ccc(=O)[nH]c2=O)[C@](C)(F)[C@H]1O)Oc1ccccc1`, the Potency in test [2] was 1.32 µM (active); in [8], 4.69 µM (active); in [3] it was 6.62 µM (active); in test [4] it was 4.69 µM (active); in test [5], 6.62 µM (active); in test [6], 8.33 µM (active).
Regarding `COC(=O)C=CC(=O)OC`, the Potency in test [2] is 0.935 µM (active); in [8], 1.48 µM (active); in test [3], 2.64 µM (active); in [5], 1.32 µM (active); in [6] it was 2.64 µM (active).
As to `Cc1nnc(C(C)C)n1C1C[C@H]2CC[C@@H](C1)N2CC[C@H](NC(=O)C1CCC(F)(F)CC1)c1ccccc1` (some centres undefined), the Potency in [2] was 16.6 µM (active).
Take `Oc1ccc(C=Cc2cc(O)cc(O)c2)cc1`: the Potency in test [1] is 14.8 µM (active); in test [5], 11.8 µM (active); in [6], 20.9 µM (active).
Take `CC(C)N(CC[C@H](c1ccccc1)c1cc(CO)ccc1O)C(C)C`: the Potency result in test [2], in test [8], in test [3], in test [5] and in [6] was “inactive” in each case.
For the compound `COc1ccc(-c2coc3cc(O)ccc3c2=O)cc1`, the Potency result in test [2], in test [8], in [3], in test [4], in [5] and in test [6] was “inactive” in each case.
For the compound `CCOc1ccccc1N=Nc1c(C)[nH]n(-c2nc(-c3ccccc3)cs2)c1=O`, the Potency in test [2] was 16.6 µM (active); in [4], 5.26 µM (active); in test [5], 6.62 µM (active); in test [6], 7.43 µM (active). Also, the Potency entry in test [8], in test [3] and in test [10] was “inactive” in each case. Also, the activity (max response) in test [9] is -16.4%.
